Source: PubChem BioAssay (NCI)
About 83,000 compounds went through this panel and 20% of them were active in at least one assay; those are over-represented in the sample as a whole.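 Plates (96-well) were seeded with cells, treated with compound at one concentration, and incubated for 48 hours before percent growth was determined.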 Values without a mark were called inactive. The source made the active and inactive calls. How the source made its calls: active means growth percent below 10; inactive means the rest.

Legend:
Assay in all cases: NCI-60 one-dose screen, 48 h (100 = growth as untreated, 0 = no growth, -100 = all killed)
Settings in all cases: 10 µM
HCT-15 colon = test system: HCT-15 colon
HT29 colon = test system: HT29 colon
SNB-75 CNS = test system: SNB-75 CNS
SNB-19 CNS = test system: SNB-19 CNS
U251 CNS = test system: U251 CNS
PC-3 prostate = test system: PC-3 prostate
SK-MEL-5 melanoma = test system: SK-MEL-5 melanoma
UACC-62 melanoma = test system: UACC-62 melanoma
LOX IMVI melanoma = test system: LOX IMVI melanoma
SK-MEL-28 melanoma = test system: SK-MEL-28 melanoma
SK-MEL-2 melanoma = test system: SK-MEL-2 melanoma
EKVX NSCLC = test system: EKVX NSCLC
SN12C renal = test system: SN12C renal
UO-31 renal = test system: UO-31 renal
TK-10 renal = test system: TK-10 renal
ACHN renal = test system: ACHN renal
CAKI-1 renal = test system: CAKI-1 renal
A498 renal = test system: A498 renal
MOLT-4 leukemia = test system: MOLT-4 leukemia
CCRF-CEM leukemia = test system: CCRF-CEM leukemia

Structure (SMILES) | growth (HCT-15 colon) | growth (HT29 colon) | growth (SNB-75 CNS) | growth (SNB-19 CNS) | growth (U251 CNS) | growth (PC-3 prostate) | growth (SK-MEL-5 melanoma) | growth (UACC-62 melanoma) | growth (LOX IMVI melanoma) | growth (SK-MEL-28 melanoma) | growth (SK-MEL-2 melanoma) | growth (EKVX NSCLC) | growth (SN12C renal) | growth (UO-31 renal) | growth (TK-10 renal) | growth (ACHN renal) | growth (CAKI-1 renal) | growth (A498 renal) | growth (MOLT-4 leukemia) | growth (CCRF-CEM leukemia)
N#Cc1c(N)nc(-c2cc(F)cc(C(F)(F)F)c2)nc1-c1ccccc1F | 67.4% | 39.7% | 13.6% | 46.5% | 19.5% | 81.4% | 93.6% | 84% | 54% | 75.9% | 90.4% | 38.6% | 24.9% | 33.3% | 38.1% | 2.03% (active) | 78.1% | 5.56% (active) | 50.1% | 
CC(C)(C)OC(=O)N1CCc2c(sc3ncnc(N/N=C/c4ccc(Br)cc4)c23)C1 | 28.1% | 33.8% | 61.8% | 69.5% | 67.3% | 44% | 24% | 42.2% | 54.8% | 63.2% | 68.4% | 52% | 75.2% | 44.7% | 78.2% | 53.1% | 41% | 31.2% | 33.9% | 
O=C(O)c1cn(C2CC2)c2cc(N3CCN(C(=O)c4cc(-c5ccc(Cl)cc5)nc5ccccc45)CC3)c(F)cc2c1=O | 90.8% | 96.1% | 77.2% | 86% | 96% | 70.7% | 85.4% | 66.6% | 63.4% | 96.6% | 101% | 85.5% | 90.9% | 35.8% | 113% | 87.3% | 60.2% | 74.2% | 82.1% | 
O=C(CCNC(=O)c1nc(-c2ccccc2)n(-c2ccc(Cl)cc2)n1)NO | 104% | 89.8% | 99.1% | 102% | 96.1% | 89.6% | 103% | 100% | 98.5% | 101% | 91.7% | 95.8% | 103% | 88.3% | 94.4% | 100% | 97.3% | 114% | 98% | 
CCn1c(SCCc2ccccc2)nnc1-c1nn(-c2ccc(Cl)cc2Cl)c(-c2ccc(Cl)cc2)c1C | 45.6% | 67.2% | 90.7% | 76.7% | 54.7% | 39.8% | 74.3% | 68.6% | 63.8% | 79.2% | 53.8% | 52.6% | 70.3% | 53.5% | 75.3% | 61% | 64.4% | 96.6% | 41.6% | 
COc1cc(CNC(=O)C2CSC3(C)c4ccccc4C(=O)N23)cc(OC)c1OC (stereo unspecified) | 106% | 82.6% | 97.5% | 93% | 82.7% | 90% | 102% | 92.5% | 105% | 103% | 89.3% | 108% | 91.6% | 90.3% | 102% | 97.4% | 89.8% | 90.5% | 81.2% | 90.7%
C=CCNCCN1C(=O)c2ccc3c4c(ccc(c24)C1=O)C(=O)N(CCNCC=C)C3=O | -67.4% (active) | -44.9% (active) | -37.9% (active) | -88.1% (active) | -89.4% (active) | -7.8% (active) | -95.4% (active) | -74.9% (active) | -78.8% (active) | -57% (active) | -45.9% (active) | -82% (active) | -78% (active) | -58.4% (active) | -6.43% (active) | -56.3% (active) | -64.2% (active) | -73.7% (active) | -18.3% (active) | 4.83% (active)
CCOC(=O)Cn1c(=O)c2sc3ncccc3c2n2nnc(-c3ccccc3)c12 | 107% | 107% | 77.2% | 101% | 104% | 94.8% | 104% | 90.5% | 97.4% | 104% | 103% | 104% | 97.4% | 60.2% | 132% | 95.5% | 93.4% | 152% | 89.6% | 86.3%
COc1cc2ncnc(NC3CCC(O)CC3)c2cc1OC (stereo unspecified) | 101% | 90% | 91.9% | 97.4% | 90.2% | 87.7% | 98.6% | 97.1% | 95.3% | 108% | 97.1% | 80.8% | 106% | 76.2% | 90% | 94.9% | 88.5% | 93.7% | 62.8% | 
C#CCOc1c(OC)cc(C(=O)/C(C)=C/c2cccc(N=[N+]=[N-])c2)cc1OC | 18.7% | 2.11% (active) | 15.1% | 34.5% | 18.7% | 22.7% | 35.2% | 37.7% | 30.4% | 58.8% | 27.5% | 46% | 41.8% | 50.9% | 60.8% | 32.4% | 42.9% | 23.4% | 21.8% | 
O=S(=O)(Oc1ccc(-c2ccc3sccc3c2)cc1)c1ccc(F)cc1 | 88.9% | 96% | 120% | 103% | 101% | 91% | 97.6% | 80.2% | 96.9% | 103% | 114% | 91.5% | 96.5% | 92.2% | 93.7% | 107% | 82.7% | 95.3% | 89.4% | 86.1%
COc1ccc(-c2cc(-c3ccc(Cl)cc3)nc(SCCCCCCC(=O)NO)n2)cc1OC | 30.5% | 46.7% | 34% | 60.6% | 59.8% | 58.6% | 1.04% (active) | 28.1% | 0.604% (active) | 72.9% | 89.3% | 51.6% | 70.6% | 20.1% | 61.1% | 38.1% | 30.3% | 67.9% | 16.2% | 
Brc1ccc2c(c1)-c1ccccc1C1=NCCN12 | 1.51% (active) | -14.9% (active) | 8.5% (active) | 16.2% | -10.7% (active) | 2.13% (active) | -77.2% (active) | -13.4% (active) | -69.4% (active) | 0.722% (active) | -39.7% (active) | -2.72% (active) | -7.57% (active) | -16.6% (active) | -12.5% (active) | -22.2% (active) | -5.84% (active) | -75.7% (active) | -7.7% (active) | -12% (active)
CC(C)(C)OC(=O)N1CCc2c(sc3ncnc(N/N=C/c4cccc5ccccc45)c23)C1 | 6.88% (active) | 26.2% | -3.28% (active) | 26.3% | 33.7% | 25.9% | -57.2% (active) | 0.0448% (active) | 13.1% | 32.9% | 49.4% | 8.53% (active) | 32.8% | -8.22% (active) | 36.9% | 6.63% (active) | 24.2% | 4.77% (active) | 14.4% | 
CC[C@@H]1NC(=O)[C@H]([C@H](O)[C@H](C)C/C=C/c2ccc(CN3C(=O)CCCC3=O)cc2)N(C)C(=O)[C@H](C(C)C)N(C)C(=O)[C@H](CC(C)C)N(C)C(=O)[C@H](CC(C)C)N(C)C(=O)[C@@H](C)NC(=O)[C@H](C)NC(=O)[C@H](CC(C)C)N(C)C(=O)[C@H](C(C)C)NC(=O)[C@H](CC(C)C)N(C)C(=O)CN(C)C1=O | 19.5% | -24.8% (active) | 56.7% | 60.7% | 60.2% | 37.3% | 23.2% | 59.4% | 1.01% (active) | 46.3% | 38.2% | 37.4% | 71.1% | 49.7% | 39.8% | 40.3% | 77.3% | 4.54% (active) | 21.8% | 11.6%
